This is a sample that favours compounds with a hit; in the whole collection about 2.8% have one here.
Pol iota inh: inhibitors of human DNA polymerase iota; Q9UNA4; Pol iota fluorescent replication assay, 10 min; Potency, µM (series often up to 115 µM), for inactives: at the highest dose activity, negative = inhibition, usual class: inhibitors; 390,000 compounds, 1% hits; AID 588590; further: potency means the concentration at half of the fitted maximal effect
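Pol iota at 10 nM preincubated 15 min with compounds at room temperature; reaction started with fluorescent substrate, 50 nM final. Fluorescence read kinetically at 0 and 10 min; buffer-only wells as negative control.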
PI5P4Ka inh: PI5P4K alpha (human) kinase inhibition | P48426 | PI5P4Kalpha enzyme, ADP-Glo luminescence, 60 min; stronger effect = lower value | max response, % | 330,000 compounds, 1.2% hits; active means max response of -50% or lower; inconclusive means between -30% and -50%; inactive means -30% or higher; further: value at the top dose of about 77 µM; on the % scale 0 is the no-effect control and ±100 the full control effect
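ADP-Glo luminescence end-point read after a 60 min room-temperature kinase reaction of PI5P4Kalpha plus substrate, initiated with ATP at 5 microM final. Buffer: 0.038 M HEPES pH 7.4, EGTA, 0.1% CHAPS, 5% DMSO.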
WRN helicase inh: WRN helicase (human) inhibition; Potency, µM (highest dose often 114 µM), inactives show at the highest dose activity change, negative = inhibition, actives largely listed as inhibitors; Q14191; 360,000 compounds, 0.46% hits; WRN helicase unwinding, fluorescent forked duplex, kinetic; further: potency means the concentration at half of the fitted maximal effect; on the % scale 0 is the no-effect control and ±100 the full control effect; nearly all actives have a fitted effect of over 55% in size
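Primary qHTS, 1536-well format. 20 nM WRN + compound, 15 min RT; start with 100 nM forked fluorophore/quencher duplex, 2 mM ATP (final); kinetic read ex 525/em 598 nm.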
Pol eta inh: blocks human DNA polymerase eta activity. recombinant Pol eta, fluorescent DNA replication assay. Potency, µM (highest dose often 114 µM), for the others: top-dose activity change, negative = inhibition, hits mostly inhibitors. 390,000 compounds, 1.2% hits. AID 588591; further: potency means the concentration at half of the fitted maximal effect; on the % scale 0 is the no-effect control and ±100 the full control effect
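Fluorescent replication assay: 50 nM final substrate added after a 15 min room-temperature compound preincubation with 10 nM enzyme. Signal taken at 0 min and again at 10 min.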
Pol beta inh: inhibitors of human DNA polymerase beta. Potency, µM (doses to about 114 µM), for inactives: at the highest dose activity change, negative = inhibition, hits mostly inhibitors. 340,000 compounds, 1.3% hits. Pol beta primer extension/strand displacement, fluorescence kinetic; further: potency means the concentration at half of the fitted maximal effect; on the % scale 0 is the no-effect control and ±100 the full control effect
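10 nM enzyme + cpd, 15 min RT; start with substrate 50 nM final; read 0 min and after 10 min RT. Corrected, normalized data; 4-parameter Hill curve fit.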
Pol kappa inh: blocks human DNA polymerase kappa activity; Q9UBT6; purified Pol kappa, fluorescent DNA synthesis assay, 10 min; Potency, µM (titrated, usually from 107 µM), without a hit: at the highest dose activity, negative = inhibition, hits mostly inhibitors; 400,000 compounds, 0.53% hits; further: potency means the concentration at half of the fitted maximal effect; on the % scale 0 is the no-effect control and ±100 the full control effect
Target sequence (Q9UBT6 whole entry, looked up): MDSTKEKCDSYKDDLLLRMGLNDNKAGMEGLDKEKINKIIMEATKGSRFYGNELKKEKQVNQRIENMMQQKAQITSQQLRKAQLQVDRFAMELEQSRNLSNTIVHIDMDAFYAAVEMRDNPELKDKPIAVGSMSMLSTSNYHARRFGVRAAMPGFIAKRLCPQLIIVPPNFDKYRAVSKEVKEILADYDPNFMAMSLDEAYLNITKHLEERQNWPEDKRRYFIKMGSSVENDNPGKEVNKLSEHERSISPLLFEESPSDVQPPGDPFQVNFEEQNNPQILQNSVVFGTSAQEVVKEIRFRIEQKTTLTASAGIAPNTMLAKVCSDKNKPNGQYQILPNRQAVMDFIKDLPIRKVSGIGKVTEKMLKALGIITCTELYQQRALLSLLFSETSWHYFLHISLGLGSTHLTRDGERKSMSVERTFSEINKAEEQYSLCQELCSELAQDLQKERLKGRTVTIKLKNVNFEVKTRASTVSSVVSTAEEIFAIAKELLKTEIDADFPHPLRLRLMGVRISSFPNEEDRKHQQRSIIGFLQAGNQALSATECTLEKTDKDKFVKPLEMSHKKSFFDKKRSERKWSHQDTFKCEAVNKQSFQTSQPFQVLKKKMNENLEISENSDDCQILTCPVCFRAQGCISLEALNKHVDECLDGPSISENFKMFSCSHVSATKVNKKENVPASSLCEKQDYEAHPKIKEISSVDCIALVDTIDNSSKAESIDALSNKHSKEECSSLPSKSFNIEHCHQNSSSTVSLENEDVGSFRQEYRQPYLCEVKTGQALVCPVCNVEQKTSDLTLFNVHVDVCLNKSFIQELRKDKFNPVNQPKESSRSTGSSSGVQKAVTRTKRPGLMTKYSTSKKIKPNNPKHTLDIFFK
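Readout: fluorescence, taken kinetically at 0 and 10 min. Conditions: 10 nM Pol kappa, 15 min RT compound preincubation, 50 nM substrate final. Controls: enzyme-free buffer wells.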
PGK validate: TbPGK inhibition, hit validation | 500 compounds, 79% hits | TbPGK coupled GAPDH assay, Kinase-Glo luminescence | shares compounds with Pol kappa inh | Potency, µM (top dose mostly 57.5 µM), for inactives: at the top dose activity change, negative = inhibition, actives largely listed as inhibitors; further: potency means the concentration at half of the fitted maximal effect; on the % scale 0 is the no-effect control and ±100 the full control effect; nearly all actives have a fitted effect of over 65% in size
Pol iota confirm: Confirm cherry-picked inhibitors of human polymerase iota. shares compounds with Pol kappa inh. Pol iota primer extension, TAMRA/BHQ fluorescence. Potency, µM, actives largely listed as inhibitors. 1,500 compounds, 77% hits. AID 720496; further: potency means the concentration at half of the fitted maximal effect
Numbers without * were called inactive; ? = inconclusive; . = not tested or not shown; [ ] = another dose, or the depositor's remark. Unless noted, the call rests on the fitted dose curve; in most records, active means well fitted curve in the direction sought with a large enough effect; inconclusive means small, poorly fitted or top-dose-only effect, or another doubt; inactive means no such curve, though single readings can be large; an effect the other way counts as inactive or inconclusive.

SMILES | Pol iota inh | PI5P4Ka inh | WRN helicase inh | Pol eta inh | Pol beta inh | Pol kappa inh | PGK validate | others
CC(C)(C)n1ncc2c(=O)n(Cc3ccccc3Cl)cnc21 | 2% | . | . | . | . | 1% | .
CCOC(=O)[C@H](C)N1[C@H](C)[C@H](c2ccccc2)Oc2ccc(Cl)cc2S1(=O)=O | 15% | 0 | -6% | -2% | . | -8% | .
O=Cc1coc2ccc3ccccc3c2c1=O | 168% | -86* | ? | -8% | ? | -25% | ?
COc1ccc2c(c1)CC(C(=O)N1CCC(C(N)=O)CC1)CO2 (stereo unspecified) | 5% | . | . | 4% | 3% | -9%[60.1 µM] | .
CSC[C@H](NC(=O)Cc1c(C)c2cc3c(C)c(C)oc3cc2oc1=O)C(=O)N[C@@H](Cc1ccccc1)C(=O)O | 6% | -7 | -4% | -1% | 9% | 2% | .
COc1c(O)c(=O)n2c3ccccc3c3ccnc1c32 | ? | -4 | -19% | -26% | . | -14% | . | Pol iota confirm=4.7*
Cc1ccc(/C=N/N2CCCCC2)o1 | -5% | 6 | -5% | -9% | 4% | -9% | 0%
C=CC(=O)NCC1OCCc2ccccc21 (stereo unspecified) | 56% | 0 | -8%[57.1 µM] | -14% | 3% | 1% | .
C[C@@H]1O[C@@H](O[C@@H]2[C@@H](O)[C@H](OCCc3ccc(O)c(O)c3)O[C@H](CO)[C@H]2OC(=O)/C=C/c2ccc(O)c(O)c2)[C@H](O)[C@H](O)[C@H]1O | ? | -26 | -23% | -5% | . | 22µM* | . | Pol iota confirm=21*
Cc1cc2[nH]c3c(c[n+](C)c4ccccc34)c2cc1C | 4.5µM* | -16 | 24%[11.6 µM] | ? | 1.3µM* | 25µM* | . | Pol iota confirm=15*
Nc1ccc2cc3[nH]c4cc(N)ccc4c3nc2c1 | 8.9µM* | -59* | 25µM* | 4.5µM* | . | 16µM* | . | Pol iota confirm=19*
Cc1ccc2nccnc2c1 | -18% | . | . | . | . | 8% | .
COc1ccc(N(C)S(=O)(=O)c2c(C)[nH]c(=O)[nH]c2=O)cc1 | 7% | 0 | -15% | -5% | 37% | -15% | .
CS(=O)(=O)NCCSCc1ccco1 | ? | . | ? | 71µM* | 40µM* | ? | 21µM*
CSc1ccc(C=NNc2ccc(S(=O)(=O)Nc3ccccc3C(=O)O)cc2[N+](=O)[O-])cc1 | 25µM* | -53* | ? | ? | . | ? | 4.1µM*
O=C1c2ccccc2-c2nnc(-c3ccccc3)cc21 | ? | -11 | -3% | -5% | 26% | 5% | 12µM*
CC(=O)NN1C(=O)c2ccc(Oc3ccc([N+](=O)[O-])cc3)cc2C1=O | 69% | . | -18% | 1% | 17% | -15% | .
CCN(C(=S)Nc1cccc2ccccc12)c1ccccc1 | . | ? | 3% | -4% | . | . | .
CCOc1ccc(-c2c(C(=O)N/N=C/c3cccnc3)nnn2-c2nonc2N)cc1 | 22µM* | 2 | 7% | ? | ? | ? | . | Pol iota confirm=?
CC1=CC2=NC(=O)/C(=C\c3ccc(-c4cccc(Cl)c4)o3)C(=N)N2O1 | ? | -5 | -26% | 5.6µM* | ? | -10% | . | Pol iota confirm=?
C/C(=N/OC(=O)c1ccc(C)cc1)c1cccs1 | 10% | -25 | 8% | -2% | -12% | -11% | 10µM*
Cc1ccc2nc3sc(C(=O)Nc4ccncc4)cc3cc2c1 | . | . | . | . | . | . | . | Pol iota confirm=?
O=C(CN1C(=O)S/C(=C/c2cccn2-c2ccc(O)cc2)C1=O)N1CCCC1 | -8% | 2 | 1% | -9% | 9% | -3% | .
O=C(O)C1CCCN(S(=O)(=O)c2ccc(-c3ccc(=O)[nH]n3)s2)C1 (stereo unspecified) | 6% | -5 | -8% | -8% | 4% | 0% | .
CCN(CC)c1ccc2nc3c4ccccc4c(=O)cc-3oc2c1 | 60% | -8 | ? | -24% | ? | -16%[60.1 µM] | .
SMILES | Pol iota inh | PI5P4Ka inh | WRN helicase inh | Pol eta inh | Pol beta inh | Pol kappa inh | PGK validate | others
Cc1c(C(=O)N2CCN(c3ccccn3)CC2)cccc1[N+](=O)[O-] | 159% | -8 | -4% | -10% | 26% | -13% | .
CN1CCN(c2ncc3nc(-c4cccs4)c(=O)n(Cc4cccs4)c3n2)CC1 | . | . | . | . | . | -17%[60.1 µM] | .
COc1ccc(S(=O)(=O)N2CCN(c3nc(-c4ccccc4)nc4ccccc34)CC2)cc1 | 0% | . | . | . | . | -4% | .
Cc1ccc(C(=O)O/N=C(\N)c2ccccn2)cc1 | 30% | -55* | 1% | -8% | -2% | -9% | 6.5µM*
O=C(CN(c1ccc2c(c1)OCCO2)S(=O)(=O)c1ccccc1)N1CCN(Cc2ccccc2)CC1 | 185% | 4 | 2% | -13% | 4% | -12% | .
COc1ccc(C(=O)O/N=C(\C)c2ccccc2)cc1 | -6% | ? | 0%[57.1 µM] | -1% | 14% | -11% | 8.2µM*
Cc1ccccc1Nc1nn2c(=O)c3ccc(C(=O)NCc4ccccc4)cc3nc2s1 | 79µM* | . | . | ? | 13µM* | 0%[60.1 µM] | . | Pol iota confirm=?
COc1ccc(C2Nc3ccccc3C(=O)N2c2ccccc2F)cc1COc1ccc(NC(C)=O)cc1 (stereo unspecified) | -2% | . | . | . | . | -18% | .
CCN1CCN(Cc2ccc(NC(=O)c3ccc(C)c(NC(=O)N4CCNC4=O)c3)cc2C(F)(F)F)CC1 | ? | -4 | 0% | ? | 25% | -2% | 26µM*
CC(C)(C)CC(C)(C)N=C1Nc2ccc(Cl)cc2NC12C[C@H]1CCC(=O)N3CC[C@@H](C2)[C@@H]13 (stereo partly specified) | 36% | . | . | . | . | -16% | .
Cc1ccc2nc3sc(C(=O)Nc4ccc(F)cc4)cc3cc2c1 | ? | . | . | -11% | 2.5µM* | -2%[60.1 µM] | . | Pol iota confirm=75*
